Assay results from PubChem BioAssay (NCATS).
Inconclusive results are not listed. A call without a number means that no potency is given here. Values without a mark were called inactive. The source made the active and inactive calls. The call rests on the fitted dose curve; in most records, active means well fitted cell-killing curve with a large enough effect; inconclusive means small, poorly fitted or top-dose-only effect, or effect the other way; inactive means no such curve, though single readings can be large or run the other way.

assay: Viability qHTS for spleen associated tyrosine kinase inhibitor (SYKi) naive MV4-11 cells (AID 1963823); settings: MV4-11 AML viability, CellTiter-Glo luminescence, 72 h; series mostly up to 45 µM; further: nearly all actives have a fitted effect of over 40% in size
Outline: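 Read-out: CellTiter-Glo luminescence. Exposure: 72 hr, 37 C, 5% CO2, 95% humidity. Cells: MV4-11 without SYK inhibitor history, 500/well, qHTS format.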
Potency means the concentration at half of the fitted maximal effect.

SMILES | Potency | viability (% of control)
COc1ccc(C2(O)c3c(ccc4c3OC(C)(CCC=C(C)C)C=C4)NC(=O)C2OC)cc1 (stereo not drawn) | inactive | 
C[C@H]1CC(=O)C2=C(C1)C(O)C(O)[C@@]1(O)[C@H]2C(=O)c2cccc(O)c2[C@@H]1O (stereo partly drawn) | inactive | 
NCCOCCOCCNC(=O)Cc1ccc(Nc2nc(NCc3ccc(F)cc3)nc(NCC3CCCCC3)n2)cc1 | 2.31 µM (active) | 
C=CC1C(OC2OC(CO)C(O)C(O)C2O)OC=C2C(=O)N3C(C(=O)O)Cc4c([nH]c5ccccc45)C3CC21 (stereo not drawn) | inactive | 
C=C(CC/C=C(\C)C(=O)O)C1(O)CC=C(C)CC1 (stereo not drawn) | inactive | 
CN(CCOc1ccc(C[C@H](Nc2ccccc2C(=O)c2ccccc2)C(=O)O)cc1)c1ccccn1 | inactive | 
CC(C)=C1C[C@@]2(C)C(=CC1=O)CC[C@@H](O)[C@@H]2C | inactive | 
COc1cc(O)c2c(c1)C1=C[C@H](O)[C@@H](O)C[C@]1(C)OC2=O | inactive | 
COc1cc(/C=C/CO)ccc1O[C@@H]1O[C@H](CO)[C@@H](O)[C@H](O)[C@H]1O | inactive | 
C=Cc1cc(O)cc2nc(-c3ccc(O)c(F)c3)oc12 | 23.5 µM (active) | 
CC1(C)C(=O)N2c3ccccc3[C@]3(CC(n4cnc5ccccc5c4=O)C(=O)O3)[C@H]2N1O (stereo partly drawn) | inactive | 
CC(C)CC1OC(=O)C2CCCN2C(=O)CCNC(=O)C(Cc2ccccc2)NC(=O)C(C(C)C)N(C)C(=O)C(C(C)C)N(C)C1=O (stereo not drawn) | inactive | 
C=C1CCC2C(C)(COC(C)=O)CCCC2(C)C1CCC(C)CC(=O)O (stereo not drawn) | inactive | 
CCn1cc(NC(=S)Nc2cc(Cl)ccc2OC)c(C(N)=O)n1 | inactive | 
CC#CCn1c(N2CCCC(N)C2)nc2c1c(=O)n(Cc1nc(C)c3ccccc3n1)c(=O)n2C (stereo not drawn) | inactive | 
CC1(C)CC2C(O)C3=C(CC(C)(O)C2C1)C(=O)OC3 (stereo not drawn) | inactive | 
COC(=O)C[C@H]1C(C)(C)[C@H](OC(=O)C(C)C)[C@@]2(O)C(=O)[C@]1(C)C1CC[C@]3(C)C(CC(=O)O[C@H]3c3ccoc3)[C@]13O[C@@H]32 (stereo partly drawn) | inactive | 

SMILES | Potency | viability (% of control)
COc1ccc(N2CCN(CCCNC(=O)Cn3c(=O)c4cccn4c4c(C)ccnc43)CC2)cc1 | inactive | 
O=C(O)[C@H](Cc1ccccc1)Oc1ccc(-c2ccccc2)cc1 | inactive | 
CC(=O)OC[C@]12[C@H](OC(C)=O)[C@H](OC(=O)c3ccccc3)[C@@H]3[C@@H](OC(C)=O)[C@]1(OC3(C)C)[C@H](C)C[C@H](OC(C)=O)[C@@H]2OC(=O)c1ccccc1 | inactive | 
CC(=O)O[C@H]1[C@@H](O)[C@H](O[C@H]2[C@@H]3C=CO[C@@H](O[C@H]4O[C@@H](CO)[C@H](O)[C@@H](O)[C@@H]4O)[C@@H]3[C@@]3(CO)O[C@@H]23)O[C@@H](C)[C@@H]1OC(=O)/C=C/c1ccccc1 | inactive | 
C/C(=C\CCC(C)CCO)C(=O)O[C@@H]1[C@@H](O)[C@H](OC2OC=C(C(=O)O)C3CCC(C)(O)C23)O[C@H](CO)[C@H]1O (stereo partly drawn) | inactive | 
CC(=O)O[C@H]1CC2C(COC(=O)CC(C)C)=CO[C@@H](OC(=O)CC(C)C)C2[C@]12CO2 (stereo partly drawn) | 1.42 µM (active) | 
OC/C=C/C=C/[C@H]1Cc2cc(O)cc(O)c2O1 | inactive | 
C=C1/C(=C/C=C2\CCC[C@]3(C)[C@@H]([C@@H](C)OCCC(O)(CC)CC)CC[C@@H]23)C[C@@H](O)C[C@@H]1O | inactive | 
C#C[C@]1(OC(C)=O)CC[C@H]2[C@@H]3CCC4=C/C(=N/O)CC[C@@H]4[C@H]3CC[C@@]21CC | 26.6 µM (active) | 
CCc1cc(CC[C@]2(C3CCCC3)CC(O)=C(Cc3nc4nc(C)cc(C)n4n3)C(=O)O2)cc(CC)n1 | 10.3 µM (active) | 
CC1=C2C3OC(=O)C(C)C3(O)CCC2(C)CCC1=O (stereo not drawn) | inactive | 
C=C1C[C@]23C[C@H]1CC[C@H]2[C@]1(C)CCC[C@@](C)(C(=O)O)[C@H]1[C@@H]3C(=O)O | inactive | 
CC1=CC(=O)C2C(C)(C)CC(O)CC2(C)C1CO (stereo not drawn) | inactive | 
CC(O)CCc1ccc(O[C@@H]2O[C@H](CO)[C@@H](O)[C@H](O)[C@H]2O)cc1 (stereo partly drawn) | inactive | 
C/C1=C\CC[C@]2(C)O[C@H]2C(=O)c2c(C)coc2C1 | inactive | 
C=C1CCC2(OC1)OC1CC3C4CC=C5CC(O)CC(O[C@@H]6OC[C@H](OC(=O)C(O)C(C)CC)[C@H](O)[C@H]6O[C@@H]6O[C@@H](C)[C@H](O)[C@@H](O)[C@H]6O)C5(C)C4CCC3(C)C1C2C (stereo partly drawn) |  | 76.1% [at 9.25 µM]
